Assay results as given in PubChem BioAssay AID372 (MTDP, 2006).
Screen size: about 100,000 compounds; about 770 (0.77%) were called active. For the sample, actives were picked, then their nearest neighbours and some compounds at random. Values without a mark were called inactive. No stated cut-off is given here; in the data, active means inhibition above about 50%; inactive means the rest.

Target: Gag-Pol polyprotein (Human immunodeficiency virus type 1 group M subtype B (isolate HXB2)) (UniProt P04585)
Assay: RNase H inhibition, HIV 1 Gag Pol polyprotein, FRET biochemical assay, screening (AID 372)
Settings: HIV-1 RT RNase H, FRET RNA/DNA substrate fluorescence; at 10 µM; hits give high values

**Q.** How did the inhibition turn out when `COC(=O)c1ccccc1NS(=O)(=O)c1ccc(NC(C)=O)cc1` was run?
**A.** 4%

**Q.** How did the inhibition turn out when `O=C(COc1ccc([N+](=O)[O-])cc1)Nc1ccc2oc(-c3cccc(Cl)c3)nc2c1` was run?
**A.** 9%

**Q.** `O=C(O)c1cccc(-c2ccc(/C=C3\SC(=S)N(c4ccc([N+](=O)[O-])cc4)C3=O)o2)c1` was tested. Which inhibition did it give?
**A.** 12%

**Q.** `O=C(Nc1cccc(C(F)(F)F)c1)c1ccc(I)cc1` was tested. Which inhibition did it give?
**A.** 1%

**Q.** Which inhibition does the source give for `CCOc1cccc2c1N(C(=O)c1ccccc1)C(C)(C)C(=S)C2=C1SC(C(=O)OC)=C(C(=O)OC)S1` here?
**A.** 45%

**Q.** With `COc1cc(C(=O)N/C(=C/c2cccc([N+](=O)[O-])c2)C(=O)Nc2ccc(C)cc2)cc(OC)c1OC` as the compound, how does the inhibition read?
**A.** 7%

**Q.** For `CCOc1ccc(NC(=O)/C(C#N)=C\c2ccc(O)c(OCC)c2)cc1`, which inhibition is on record?
**A.** 20%

**Q.** With `O=C(O)COc1ccc(N2C(=O)C=CC2=O)cc1` as the compound, how does the inhibition read?
**A.** 35%

**Q.** `O=c1[nH]c(O)c(/C=C2\C=Nc3ccccc32)[nH]1` was tested. Which inhibition did it give?
**A.** 0%

**Q.** For `COc1ccc(OCC(=O)Nc2cc(-c3nc4ccccc4s3)ccc2C)cc1`, which inhibition is on record?
**A.** 2%

**Q.** How did the inhibition turn out when `CC1=NN(c2ccc(S(N)(=O)=O)cc2)C(=O)/C1=C\c1cccc([N+](=O)[O-])c1` was run?
**A.** 12%

**Q.** Which inhibition does the source give for `COc1ccc(Br)cc1/C=C/C(=O)Nc1ccc(O)c(-c2nc3ccccc3o2)c1` here?
**A.** 14%

**Q.** `C=CCc1cccc2cc(C(=O)NNC(=O)c3ccc(OC)cc3)c(=O)oc12` was tested. Which inhibition did it give?
**A.** 1%

**Q.** For `Cc1ccc(OC(=O)Cn2c(=O)sc3cccc(Cl)c32)cc1C`, which inhibition is on record?
**A.** 12%

**Q.** For `COc1ccc(CNC(=O)N2CCOCC2)cc1`, which inhibition is on record?
**A.** 20%

**Q.** Which inhibition does the source give for `COc1cc([N+](=O)[O-])ccc1NC(=O)c1cc(Cl)ccc1Cl` here?
**A.** 22%

**Q.** With `O=C(NC(=S)Nc1ccc(Cl)c([N+](=O)[O-])c1)c1ccc(-c2ccccc2)cc1` as the compound, how does the inhibition read?
**A.** 13%

**Q.** How did the inhibition turn out when `CCOc1ccc(N(CC(=O)Nc2cccc(C(C)=O)c2)S(C)(=O)=O)cc1` was run?
**A.** 51% (active)

**Q.** With `O=c1/c(=C/c2ccc(-c3ccccc3Cl)o2)sc2nc3ccccc3n12` as the compound, how does the inhibition read?
**A.** 3%

**Q.** For `COc1cc(OC)cc(C(=O)N2CCN(c3ccc([N+](=O)[O-])cc3Cl)CC2)c1`, which inhibition is on record?
**A.** 9%

**Q.** How did the inhibition turn out when `O=C(Nc1ccc(F)cc1F)c1cnn2c1NC(c1cccs1)CC2C(F)(F)F` (stereo unspecified) was run?
**A.** 5%

**Q.** With `CSC1=C(C#N)C(c2ccc(Cl)cc2)C(C(C)=O)=C(C)N1` (stereo unspecified) as the compound, how does the inhibition read?
**A.** 2%

**Q.** For `Cc1ccc(Cl)cc1NC(=O)/C(C#N)=C\c1ccc(I)o1`, which inhibition is on record?
**A.** 9%

**Q.** With `O=Cc1ccc(-c2ccc(OC(F)(F)F)cc2)o1` as the compound, how does the inhibition read?
**A.** 7%

**Q.** With `COc1ccc(-c2nc3cc(NC(=S)NC(=O)c4ccccc4OC)ccc3o2)cc1Cl` as the compound, how does the inhibition read?
**A.** 13%

**Q.** For `NC(N)=N/N=C/c1ccccc1OS(=O)(=O)c1ccccc1`, which inhibition is on record?
**A.** 0%

**Q.** `COc1ccc(CC(=O)Nc2ccc(Br)cc2C)cc1OC` was tested. Which inhibition did it give?
**A.** 50% (active)

**Q.** Which inhibition does the source give for `NS(=O)(=O)c1ccc2c(c1)C1C=CCC1C(c1ccc([N+](=O)[O-])cc1)N2` (stereo unspecified) here?
**A.** 19%

**Q.** Which inhibition does the source give for `Cc1ccc(-n2nc3ccc(NC(=O)c4ccc([N+](=O)[O-])c(C)c4)cc3n2)cc1Cl` here?
**A.** 44%

**Q.** For `O=c1c(C=NCC2CCCO2)c(C(F)(F)F)[nH]n1-c1nc2ccccc2s1` (stereo unspecified), which inhibition is on record?
**A.** 0%

**Q.** For `COc1ccc2oc(=O)c(-c3csc(Nc4ccc(C(C)=O)cc4)n3)cc2c1`, which inhibition is on record?
**A.** 1%

**Q.** `COc1cc(/C=C2\SC(=S)NC2=O)cc(Br)c1OC` was tested. Which inhibition did it give?
**A.** 5%

**Q.** For `O=C1NC(=S)S/C1=C/c1ccc(O)c(Br)c1`, which inhibition is on record?
**A.** 3%

**Q.** With `CCOC(=O)C1=C(C)N=c2s/c(=C\c3ccc(-c4cc(C)c(C)c([N+](=O)[O-])c4)o3)c(=O)n2C1c1ccc(N(C)C)cc1` (stereo unspecified) as the compound, how does the inhibition read?
**A.** 56% (active)

**Q.** How did the inhibition turn out when `Cc1cc(C)n(-c2ccc(N3CCOCC3)nn2)n1` was run?
**A.** 11%

**Q.** For `Cc1c(N2C(=O)S/C(=C\c3ccc([N+](=O)[O-])cc3)C2=O)c(=O)n(-c2ccccc2)n1C`, which inhibition is on record?
**A.** 3%

**Q.** For `O=C(Nc1ccc(N2CCOCC2)c(Cl)c1)c1cc([N+](=O)[O-])ccc1Cl`, which inhibition is on record?
**A.** 24%

**Q.** With `O=C(c1c(Cl)cccc1Cl)N1CCN(c2ccccc2)CC1` as the compound, how does the inhibition read?
**A.** 6%

**Q.** `C/C(=N\NC(=O)c1cc(C)[nH]n1)c1ccc(N)cc1` was tested. Which inhibition did it give?
**A.** 5%

**Q.** Which inhibition does the source give for `CC(C)Cc1nnc(NC(=O)c2ccccc2I)s1` here?
**A.** 0%

**Q.** With `COc1cc([N+](=O)[O-])ccc1-c1ccc(C(=O)Nc2ccc(I)cc2Cl)o1` as the compound, how does the inhibition read?
**A.** 51% (active)

**Q.** How did the inhibition turn out when `COc1ccc(NC(=O)c2c(NC(=O)c3ccco3)sc(-c3ccccc3)c2C)cc1` was run?
**A.** 12%

**Q.** With `CC(=O)OCCNc1ccc2noc3c2c1C(=O)c1ccccc1-3` as the compound, how does the inhibition read?
**A.** 0%

**Q.** For `CCC(=O)Nc1ccc(NC(=S)NC(=O)c2cccc(F)c2)cc1`, which inhibition is on record?
**A.** 11%

**Q.** `CCOC(=O)c1ccc(NC(=S)NCCO)cc1` was tested. Which inhibition did it give?
**A.** 0%

**Q.** For `CC(=O)Nc1nc(-c2ccc(Cl)cc2)nc(C)c1C(C)=O`, which inhibition is on record?
**A.** 3%

**Q.** With `CCCOc1ccc(/C=C2/C(=O)NC(=O)N2C(C)=O)cc1OC` as the compound, how does the inhibition read?
**A.** 0%

**Q.** For `O=C(Nc1ccc(-c2nc3cc(Cl)cc(Cl)c3o2)cc1)c1ccc2c(c1)OCCO2`, which inhibition is on record?
**A.** 58% (active)

**Q.** How did the inhibition turn out when `CCOc1ccc(/C=C2\SC(=S)N(CCC(=O)Nc3cccnc3)C2=O)cc1` was run?
**A.** 22%

**Q.** With `COc1ccc(-n2nc3ccc(NC(=O)COc4ccccc4Cl)cc3n2)cc1` as the compound, how does the inhibition read?
**A.** 32%

**Q.** For `CCC(Oc1ccccc1)C(=O)Nc1cc(Cl)ccc1Cl` (stereo unspecified), which inhibition is on record?
**A.** 40%

**Q.** For `Cc1ccccc1N1C(=O)/C(=C/c2cccn2-c2ccc(Br)cc2)C(=O)NC1=S`, which inhibition is on record?
**A.** 20%

**Q.** For `COc1ccc(NC(=O)c2ccc(CN3CCN(c4ccccc4)CC3)cc2)cc1`, which inhibition is on record?
**A.** 9%

**Q.** `N#C/C(=C\c1ccc(OC(=O)c2ccc(Br)cc2)cc1)C(=O)Nc1cccc(Cl)c1` was tested. Which inhibition did it give?
**A.** 55% (active)

**Q.** With `COc1ccc([N+](=O)[O-])cc1NCc1ccccc1F` as the compound, how does the inhibition read?
**A.** 12%

**Q.** `CCOC(=O)C1=C(C)NC(=S)NC1c1ccc(Cl)c(Cl)c1` (stereo unspecified) was tested. Which inhibition did it give?
**A.** 7%

**Q.** With `COc1cc(C(=O)N/C(=C/c2ccc(Br)cc2)C(=O)NC(C)C(=O)O)cc(OC)c1OC` (stereo unspecified) as the compound, how does the inhibition read?
**A.** 3%

**Q.** `CCOC(=O)c1sc(NC(=O)Cn2nc([N+](=O)[O-])c([N+](=O)[O-])c2C)c(C(=O)OCC)c1C` was tested. Which inhibition did it give?
**A.** 6%

**Q.** Which inhibition does the source give for `Cc1ccc(/C=C2/SC(=S)N(CCC(=O)Nc3ccc(Br)cc3)C2=O)cc1` here?
**A.** 0%

**Q.** `CC(C)=NNC(=O)Sc1cc(O)c(Cl)cc1O` was tested. Which inhibition did it give?
**A.** 66% (active)

**Q.** For `O=C(c1nn2c(c1Br)NC(c1cccs1)CC2C(F)(F)F)N1CCOCC1` (stereo unspecified), which inhibition is on record?
**A.** 0%
